Several values for one entry are separate records, joined by “and”; a condition that tells them apart may be missing. Equal values may be shown once. About 37,000 (12%) of roughly 300,000 compounds were called active. This is one part of a sample in which actives are shown more often than they occur. Unmarked numbers belong to inactive results. Rule as the data show it: active = max response mostly above about 13% (no sharp cut-off); inactive = mostly below about 14%.

This assay in a line: Cycloheximide Counterscreen for Small Molecule Inhibitors of Shiga Toxin. Also: read at 38.3 µM for the half of the compounds with a filed dose; 0% is about no effect. The conditions noted are these: cell reporter, cycloheximide protein synthesis inhibition counterscreen; hits give high values. A general note: A counterscreen serves to expose hits that act by an unwanted route or on another target.
Take `CCn1c(CC(=O)Nc2ccccc2C)nnc1SCC(=O)NC1=NCCS1`: the max response was 7.82%.

In the case of `CC(=O)N1c2ccc(S(=O)(=O)NCCC(=O)N(C)C3CCCCC3)cc2CC1C` (stereo not drawn), the max response was 10.2%.

With `COc1ccccc1/C=C/C1=NC(=C\N(C)C)/C(=O)O1`, the max response is 10.1% (active).

For the compound `COCCN1C(=O)N(c2ccc(Cl)cc2)C(=O)C1CC(=O)Nc1cc(OC)cc(OC)c1` (stereo not drawn), the max response was -0.589%.

`COc1cc([C@H](Cc2ccccc2)NC(C)=O)oc(=O)c1`: the max response is -1.33%.

On to `CCn1cc(C(=O)NCCC(=O)NCCO)c(=O)c2cc3c(cc21)OCO3`, for which the max response was -3.2%.

As for `CCOC(=O)c1c(NC(=O)Cn2nc(C(F)(F)F)cc2C)sc2c1CCC2`, the max response was 4.3%.

For `CCN(CC)C(=O)CC(c1ccc2c(c1)OCO2)c1c(OC)cc(OC)c2c(-c3ccccc3)cc(=O)oc12` (stereo not drawn), the max response was 7.27% and 12.1%.

Take `C/C(=N\NC(=O)c1cccc(N2CCCC2=O)c1)c1ccc(N)cc1`: the max response is 27%.

For the compound `c1ccc(-c2nc(NCc3ccco3)c3ccccc3n2)cc1`, the max response is 16.8% (active).

As for `CN(C)CCCn1c(SCc2ccc(Cl)cc2)nnc1-c1ccncc1`, the max response was -2.48%.

Turning to `Cc1ccccc1NC(=O)NCC1CCN(Cc2cccc(Cl)c2)CC1`, the max response was -4.17%.

Turning to `C/C(=N\OCC(=O)Nc1ccc(Br)cc1)c1cccs1`, the max response is 7.82%.

With `Cc1ccc(C)c(NC(=O)CCC(=O)NNC(=O)c2cccs2)c1`, the max response was 5.25%.

Regarding `O=C(CCN1C(=O)[C@@H]2Cc3ccccc3CN2C1=O)NCCc1ccccc1`, the max response is -1.26%.

On to `Cc1cc(C)cc(Oc2c(C(F)(F)F)oc3cc(OCC(=O)O)ccc3c2=O)c1`, for which the max response is -1.36%.

As for `CN(C)c1ccc(C=C2C(=O)OC3(CCCC3)OC2=O)cc1`, the max response was 0.693%.

Regarding `COc1ccc(N(CC(=O)Nc2ccc(F)c(F)c2)S(=O)(=O)c2c(C)[nH]c(=O)[nH]c2=O)cc1`, the max response was -1.45%.

For `COC(=O)/C(NC(C)=O)=C(\C)c1ccc(Cl)cc1`, the max response was 1.02%.

On to `CCn1cc(C(=O)NCC(=O)NC(C)(C)CO)c(=O)c2cc3c(cc21)OCO3`, for which the max response was 1.3%.

As for `CCC1=Nc2cc(C(=O)NCCN3CCCC3)ccc2Sc2ccc(C)cc21`, the max response was 14.2%.

Regarding `CC1C(=O)Nc2ccc(S(=O)(=O)N3CCN(c4ccccc4F)CC3)cc2NC1=O` (stereo not drawn), the max response is -4.25%.

Regarding `O=C(Nc1ccccc1N1CCN(C(=O)c2ccccc2)CC1)c1ccco1`, the max response was -3.96%.

For `O=C(Cn1cc(-c2nnnn2-c2ccc(Cl)cc2)c(=O)c2ccccc21)c1ccccc1`, the max response was -5.16%.

In the case of `Cc1ccccc1C(OCCN(C)C)C1CCCCC1` (stereo not drawn), the max response is -3.58%.

Take `NC(=O)C1CCN(C(=O)/C(=C/c2ccco2)NC(=O)c2ccccc2)CC1`: the max response is -1.45%.

Regarding `Cc1nc2cc(NC(=O)Nc3cccc(F)c3)ccc2n1C`, the max response is 23% (active).

As to `COc1ccc(CNC(=O)C(C)NCc2ccccc2Cl)cc1` (stereo not drawn), the max response is -2.73%.

On to `Cc1c(C)c(C)c2[nH]c(=S)[nH]c2c1C`, for which the max response was 0.294%.

For the compound `C=CCN1C=C2C(=O)C(C)(OC(=O)CCc3ccccc3)C(=O)C=C2C=C1c1ccc(C#N)cc1` (stereo not drawn), the max response is -1.82%.

As for `Cc1cccc(C)c1N1C(=O)CN(Cc2ccccc2)C1=S`, the max response is -2.32%.

Take `CC(=O)NC(Cc1ccc(F)c(F)c1)C(=O)NC1CCN(c2nnnn2-c2ccccc2)CC1` (stereo not drawn): the max response is -1.76%.

On to `COc1cccc(NC(=O)C(=O)c2cn(CC(=O)N3CCOCC3)c3ccccc23)c1`, for which the max response is 37.8% (active).

Take `CCOC(=O)c1nnn2c1nc(N1CCN(c3ccccc3)CC1)c1ccccc12`: the max response is -4.05%.

For `Cc1n[nH]c(=S)n1/N=C/c1ccc(Br)o1`, the max response was -1.34%.

As for `Cc1ccc(C)c(NC(=O)C2Cc3ccccc3CN2C(=O)OCc2ccccc2)c1` (stereo not drawn), the max response was -3.28%.

With `COCC1CCCN(Cc2nc(-c3ccc4c(c3)OCO4)no2)C1` (stereo not drawn), the max response is 42.1% (active).

Take `COc1ccc(Cn2c(=S)[nH]c3cc(C(=O)NCCCN4CCOCC4)ccc3c2=O)cc1`: the max response was -1.29%.

Take `COc1ccc(NC(=O)CSc2nncc(=O)n2N)cc1OC`: the max response was -3.35%.

Take `CS(=O)(=O)N(CC(=O)N1CCOCC1)c1cccc(Cl)c1Cl`: the max response was 4.45%.

With `O=C(O)c1cc2c(cc1NC(=O)c1c(F)cccc1Cl)OCCCO2`, the max response was -4.07%.

On to `CCC(C(=O)OC)n1cnc2scc(-c3ccc(C)cc3)c2c1=O` (stereo not drawn), for which the max response was 0.506%.

`CCCc1ccc(OCc2ccc(C(=O)N/N=C/c3cccc([N+](=O)[O-])c3)o2)c(OC)c1`: the max response was -2.18%.

Regarding `Cc1ccc(-n2c(SCC(=O)N3CCC(C(=O)O)CC3)nc3ccccc3c2=O)cc1C`, the max response was 25.2% (active).

For the compound `CC(=O)c1c(C)[nH]c(C(=O)Nc2cc(S(=O)(=O)N(C)C)ccc2C)c1C`, the max response is 6.78%.

Regarding `O=C(/C=C/c1ccccc1)N/C(=C/c1ccccc1)C(=O)Nc1ccccc1O`, the max response was 8.16%.

Consider `COc1ccc(-c2csc(Cc3nc(O)cs3)n2)cc1`, for which the max response was 37.4% (active).

Consider `Cc1cccc(NC(=S)NCCN(C2CCCCC2)C2CCCC2)c1`, for which the max response was -7.35%.

As for `c1cnc(Nc2nc(-c3ccc4ccccc4c3)cs2)nc1`, the max response was 42.5% (active).

As for `COC(=O)c1cc(S(=O)(=O)N2CCC(C(N)=O)CC2)oc1C`, the max response is -3.53%.

In the case of `Cc1c(C(=O)NC(C)C2CC3CCC2C3)cccc1[N+](=O)[O-]` (stereo not drawn), the max response is -3.79%.

As to `COc1ccc(C)cc1NC(=O)C(Sc1ccccc1)c1ccccc1` (stereo not drawn), the max response was -3.77%.

Turning to `Cc1cccc(NC(=O)c2sc(-c3ccccc3)nc2-c2ccc([N+](=O)[O-])cc2)c1`, the max response is -2.46%.

Turning to `Cn1c(=N)n(CC(O)c2ccccc2)c2ccccc21` (stereo not drawn), the max response was 70.1% (active).

Consider `CC(C)C(=O)Nc1ccc2c(c1)oc1ccccc12`, for which the max response is 67% (active).

In the case of `O=C(NC(=O)N1CCOCC1)c1ccccc1`, the max response is 4.39%.

For `CCOC(=O)N1CCN(S(=O)(=O)c2ccc(-n3cnnn3)cc2)CC1`, the max response was -0.729%.

Regarding `COC(=O)c1ccc(COC(=O)c2cnccn2)cc1`, the max response is -1.89%.

(Values after PubChem BioAssay AID2314 (National Center for Advancing Translational Sciences (NCATS), 2010).)
